INHIBITION data for 53 molecules are collected here from ChEMBL document CHEMBL4513216, “Probing the Open Global Health Chemical Diversity Library for Multistage-Active Starting Points for Next-Generation Antimalarials” (ACS Infect Dis, 2020).

Out of some 68,000 compounds screened, about 2,700 (4%) showed an effect of 50% or more. Only a selection was taken, and strong results are over-represented in it overall.

The test system of this assay is Plasmodium berghei. The assay is described as follows: Screen against P. berghei liver stage (PbLuc), transformed with Luciferase, at 2uM. The format is functional, HepG2. As to conditions: tested at 2 uM.
With `CC(O)CN1CCN(C(=O)c2ccn(-c3cccc(Cl)c3)n2)CC1` (stereo not drawn), the INHIBITION stood at -42.32%.

For the molecule `Cc1cc(C)n(C2CN(CC(O)c3cc(F)ccc3F)C2)n1` (stereo not drawn), the INHIBITION is 53.98%.

For `CC(C)(C(=O)NCC(=O)N1CCCC1)c1ccccc1F`, the INHIBITION is 5.47%.

As for `CCc1noc(C(C)N2CCN(C)CC2)n1` (stereo not drawn), the INHIBITION is recorded as 9.83%.

For `NC(=O)C1CN(C(=O)Nc2cc(Cl)cc(Cl)c2)CCO1` (stereo not drawn), the INHIBITION turned out to be 80.56%.

`c1csc(CN2CCCN(c3ccc(Cn4ccnc4)cn3)CC2)c1`: the INHIBITION is given as 17.61%.

For the molecule `Cn1cccc1C(=O)N1CCC2(CC1)CC(N1CCOCC1)C2`, the INHIBITION is 35.89%.

Regarding `Cc1nc(-c2ccccc2)sc1CNC1CCc2ncnn2C1` (stereo not drawn), the INHIBITION is recorded as -21.39%.

As to `CN(C)C(=O)CCCNC(=O)C(c1cccc(F)c1)N(C)C` (stereo not drawn), the INHIBITION amounted to -4.92%.

`NC1CCCCN(Cc2ccccc2CS(=O)(=O)c2ccccc2)C1` (stereo not drawn): the INHIBITION is 21.97%.

`CO[C@H]1CCN(C(=O)c2cc(C)on2)[C@H]1Cc1ccncc1`: the INHIBITION was -11.88%.

Take `CC(O)CN1CCC(CNCc2cccc(C(F)(F)F)c2)CC1` (stereo not drawn): the INHIBITION is reported as -32.84%.

As for `COCc1ccc(C(=O)N2CC[C@H](O)[C@@H](n3ccnc3)CC2)cc1`, the INHIBITION came out at -7.01%.

On to `CN(c1ncc(S(N)(=O)=O)s1)C1CCC1`, for which the INHIBITION came to 27.17%.

Turning to `Cc1ccc([C@@]2(O)CC[C@@H]3CN(S(=O)(=O)c4cn(C)nc4C)C[C@@H]32)cc1`, the INHIBITION amounted to 55.74%.

Regarding `Cc1cccc(CN2C[C@@H]3CN(C(=O)c4ccsc4)C[C@@H]3C2=O)n1`, the INHIBITION is recorded as -23.78%.

In the case of `Cc1nc(CN2CCC(O)(c3ccccc3F)CC2)c2ccccn12`, the INHIBITION is given as 15.55%.

For `Cc1nc2ccccc2nc1CN1CCCCC1Cn1cncn1` (stereo not drawn), the INHIBITION was 12.74%.

Consider `Cc1cnc(CN(Cc2ccc(Cl)s2)C2CCN(C)C2)o1` (stereo not drawn), for which the INHIBITION is on record as 14.83%.

As to `O=C(c1cccnc1)N1CCC2(CCN(C(=O)N3CCCC3)CC2)C1`, the INHIBITION is -11.34%.

For `Cc1nnc2n1CCN(CC(=O)N1CCc3ccccc3C1)C2`, the INHIBITION came to 36.64%.

In the case of `Cc1ccc(C(=O)N2CCOCC3(CCN(C4CCOCC4)C3)C2)o1` (stereo not drawn), the INHIBITION is listed as 14.89%.

For `Cc1csc(N2CCN(C(=O)C(C)n3cncn3)CC2)n1` (stereo not drawn), the INHIBITION was found to be 4.18%.

As to `CCOCCN1CCN(Cc2cccc(C(=O)N(C)C)c2)CC1CC` (stereo not drawn), the INHIBITION is 50.05%.

`Cc1csc(N2CCN(Cc3nnsc3Cl)CC2C)n1` (stereo not drawn): the INHIBITION amounted to -39.79%.

For `CN(C(=O)c1ccco1)C1CCC(NC(=O)OC(C)(C)C)CC1` (stereo not drawn), the INHIBITION is 38.67%.

Take `Cc1cnn(CC(C)NCC(=O)NCCc2cccs2)c1` (stereo not drawn): the INHIBITION is recorded as -28.18%.

`Cc1ccc(Oc2cc(F)ccc2O[C@@H]2CCC[C@@H](N)[C@H]2O)cc1`: the INHIBITION is 6.13%.

For the molecule `CC(C)c1ccc2c(c1)CCCN2C(=O)CN(C)S(C)(=O)=O`, the INHIBITION is -20.21%.

For `Cn1cncc1-c1nnc([C@H]2CCN(CC(C)(C)C)C2)o1`, the INHIBITION is on record as -23.78%.

For the molecule `Cc1cnn(CC(C)NCc2nc(-c3cccnc3)no2)c1` (stereo not drawn), the INHIBITION stood at -36.24%.

Regarding `Cn1cnc2c1CCN(Cc1cccc(C(=O)N3CCCCC3)c1)C2`, the INHIBITION is 5.91%.

`CN(Cc1ccco1)Cc1cncc2c1CCN(S(C)(=O)=O)C2`: the INHIBITION is reported as 51.94%.

With `CC1CN(c2ncccc2C(=O)Nc2cccc3c2CCCC3)CCN1` (stereo not drawn), the INHIBITION is 39.51%.

For `Cc1cccc(C(=O)N2CC(=O)N(c3ccccc3Cl)CC2C)n1` (stereo not drawn), the INHIBITION is listed as 6.75%.

As to `CC(C)O[C@@H]1CC[C@H]2[C@H]1OCCN2C(=O)c1nn(C)c2ccccc12`, the INHIBITION was determined as -13.37%.

`CC(C)Nc1nnc(SCc2nnc(C(C)(C)C)o2)s1`: the INHIBITION is listed as 13.91%.

On to `CC(=O)N1CCC(N2CCOC(CC3CCCCC3)C2)CC1` (stereo not drawn), for which the INHIBITION was 56.69%.

Consider `Cn1cnnc1S(=O)(=O)C1CCN(C(=O)c2cccs2)CC1`, for which the INHIBITION was found to be 25.55%.

For the molecule `COc1cccc2c1OCC(NC(=O)NCCc1ccccn1)C2` (stereo not drawn), the INHIBITION is reported as 40.59%.

With `O=C(c1cnc(-c2ncccn2)s1)N1CCCC(n2cccn2)C1` (stereo not drawn), the INHIBITION is on record as 5.09%.

`COCCN(Cc1cnn(C)c1)Cc1ccc(C)o1`: the INHIBITION is listed as 12.58%.

`Cc1nnsc1CN(C)Cc1ccc(C(=O)Nc2sccc2C#N)cc1`: the INHIBITION is recorded as 67.28%.

Turning to `CCn1cc(CNCCNc2ncc(Cl)cc2Cl)cn1`, the INHIBITION stood at -30.98%.

`COc1cc(S(=O)(=O)N2CCCc3ccccc32)cc(C(=O)O)c1OC`: the INHIBITION is listed as 56.72%.

Regarding `COc1ccccc1CCNC(=O)CNC1CCc2nc(C)nn2C1` (stereo not drawn), the INHIBITION is on record as 35.56%.

Take `Cn1cnc2c1CCN(Cc1ccc(C(=O)N3CCCC3)cc1)C2`: the INHIBITION came to 51.21%.

Turning to `O=C(Cc1ccco1)N1C[C@H]2CCC[C@@]2(COc2cccnc2)C1`, the INHIBITION came to -75.76%.

Regarding `COC1CCN(C(=O)Cn2ncc(N3CCCCC3)cc2=O)C1` (stereo not drawn), the INHIBITION is on record as 11.69%.

Consider `CS(=O)(=O)CCC(=O)Nc1cc(Cl)c(Cl)cn1`, for which the INHIBITION was 38.49%.

With `CCc1noc(C)c1C(=O)N1CCCN(Cc2csc(C)n2)CC1`, the INHIBITION is recorded as 16.84%.

With `COc1c(C2CCCN2Cc2noc(C(C)C)n2)c(C)nn1C` (stereo not drawn), the INHIBITION turned out to be 59.93%.

Consider `O=C(NCC1CCCCO1)c1ccc(-c2ccco2)[nH]c1=O` (stereo not drawn), for which the INHIBITION is 38.67%.
